# Measured values reported in the supplement of paper PMC4466140.
# B1: unnamed (peptide)
# chain: QRIRKIPGIPLMSVG
# Key:
# Experiment in all cases: SPOT peptide array binding signal intensity (averaged, normalized) (arbitrary units (background-subtracted, floor 0; scale differs between SH3 domains)); higher = stronger binding of the SH3 domain to the peptide
# AgAbp1 = target: AgAbp1
# Procedure: (§1)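 GST-tagged SH3 domains from S. cerevisiae (Sc), A. gossypii (Ag), C. albicans (Ca) and S. pombe (Sp) were incubated at 10 ug/ml overnight at 4 C on cellulose SPOT membranes carrying 292 synthetic 15-mer peptides mined from the S. cerevisiae proteome (cysteines replaced by serines). Binding was detected with anti-GST antibody, HRP secondary and chemiluminescence, quantified with Genespotter, and reported as normalized spot intensities averaged over biological replicates.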
# AgBbc1 = target: AgBbc1
# Procedure: as §1
# AgBem1-D1 = target: AgBem1-D1
# Procedure: as §1
# AgBzz1-D1 = target: AgBzz1-D1
# Procedure: as §1
# AgBzz1-D2 = target: AgBzz1-D2
# Procedure: as §1
# AgCyk3 = target: AgCyk3
# Procedure: as §1
# AgFus1 = target: AgFus1
# Procedure: as §1
# AgHof1 = target: AgHof1
# Procedure: as §1
# AgHse1 = target: AgHse1
# Procedure: as §1
# AgLsb1 = target: AgLsb1
# Procedure: as §1
# AgLsb4 = target: AgLsb4
# Procedure: as §1
# AgMyo5 = target: AgMyo5
# Procedure: as §1
# AgNbp2 = target: AgNbp2
# Procedure: as §1
# AgRvs167 = target: AgRvs167
# Procedure: as §1
# AgSho1 = target: AgSho1
# Procedure: as §1
# AgSla1-D1-D2 = target: AgSla1-D1-D2
# Procedure: as §1
# AgSla1-D3 = target: AgSla1-D3
# Procedure: as §1
# CaAbp1-D1 = target: CaAbp1-D1
# Procedure: as §1
# CaAbp1-D2 = target: CaAbp1-D2
# Procedure: as §1
# CaBbc1 = target: CaBbc1
# Procedure: as §1
# CaBem1-D1 = target: CaBem1-D1
# Procedure: as §1
# CaBzz1-D1 = target: CaBzz1-D1
# Procedure: as §1
# CaBzz1-D2 = target: CaBzz1-D2
# Procedure: as §1
# CaCyk3 = target: CaCyk3
# Procedure: as §1
# CaFus1 = target: CaFus1
# Procedure: as §1
# CaHof1 = target: CaHof1
# Procedure: as §1
# CaHse1 = target: CaHse1
# Procedure: as §1
# CaLsb1 = target: CaLsb1
# Procedure: as §1
# CaLsb4 = target: CaLsb4
# Procedure: as §1
# CaMyo5 = target: CaMyo5
# Procedure: as §1
# CaNbp2 = target: CaNbp2
# Procedure: as §1
# CaRvs167 = target: CaRvs167
# Procedure: as §1
# CaRvs167-3 = target: CaRvs167-3
# Procedure: as §1
# CaSho1 = target: CaSho1
# Procedure: as §1
# CaSla1-D1-D2 = target: CaSla1-D1-D2
# Procedure: as §1
# CaSla1-D3 = target: CaSla1-D3
# Procedure: as §1
# ScAbp1 = target: ScAbp1
# Procedure: as §1
# ScBbc1 = target: ScBbc1
# Procedure: as §1
# ScBem1-D1 = target: ScBem1-D1
# Procedure: as §1
# ScBzz1-D1 = target: ScBzz1-D1
# Procedure: as §1
# ScBzz1-D2 = target: ScBzz1-D2
# Procedure: as §1
# ScCyk3 = target: ScCyk3
# Procedure: as §1
# ScFus1 = target: ScFus1
# Procedure: as §1
# ScHof1 = target: ScHof1
# Procedure: as §1
# ScHse1 = target: ScHse1
# Procedure: as §1
# ScLsb1 = target: ScLsb1
# Procedure: as §1
# ScLsb2 = target: ScLsb2
# Procedure: as §1
# ScLsb3 = target: ScLsb3
# Procedure: as §1
# ScLsb4 = target: ScLsb4
# Procedure: as §1
# ScMyo3 = target: ScMyo3
# Procedure: as §1
# ScMyo5 = target: ScMyo5
# Procedure: as §1
# ScNbp2 = target: ScNbp2
# Procedure: as §1
# ScPex13 = target: ScPex13
# Procedure: as §1
# ScRvs167 = target: ScRvs167
# Procedure: as §1
# ScSho1 = target: ScSho1
# Procedure: as §1
# ScSla1-D1-D2 = target: ScSla1-D1-D2
# Procedure: as §1
# ScSla1-D3 = target: ScSla1-D3
# Procedure: as §1
# SpAbp1-D1 = target: SpAbp1-D1
# Procedure: as §1
# SpBbc1 = target: SpBbc1
# Procedure: as §1
# SpBzz1-D1 = target: SpBzz1-D1
# Procedure: as §1
# SpBzz1-D2 = target: SpBzz1-D2
# Procedure: as §1
# SpCyk3 = target: SpCyk3
# Procedure: as §1
# SpHof1 = target: SpHof1
# Procedure: as §1
# SpHof1-2 = target: SpHof1-2
# Procedure: as §1
# SpHof1-3 = target: SpHof1-3
# Procedure: as §1
# SpHse1 = target: SpHse1
# Procedure: as §1
# SpLsb1 = target: SpLsb1
# Procedure: as §1
# SpLsb4 = target: SpLsb4
# Procedure: as §1
# SpMyo1 = target: SpMyo1
# Procedure: as §1
# SpNbp2 = target: SpNbp2
# Procedure: as §1
# SpPex13 = target: SpPex13
# Procedure: as §1
# SpRvs167 = target: SpRvs167
# Procedure: as §1
# SpSla1-D1-D2 = target: SpSla1-D1-D2
# Procedure: as §1
# SpSla1-D3 = target: SpSla1-D3
# Procedure: as §1
binder,measurement,setting,value
B1,SPOT peptide array binding signal intensity,AgAbp1,26
same,SPOT peptide array binding signal intensity,AgBbc1,184
same,SPOT peptide array binding signal intensity,AgBem1-D1,63.5
same,SPOT peptide array binding signal intensity,AgBzz1-D1,19.5
same,SPOT peptide array binding signal intensity,AgBzz1-D2,34
same,SPOT peptide array binding signal intensity,AgCyk3,1
same,SPOT peptide array binding signal intensity,AgFus1,296
same,SPOT peptide array binding signal intensity,AgHof1,29.2
same,SPOT peptide array binding signal intensity,AgHse1,194
same,SPOT peptide array binding signal intensity,AgLsb1,13.8
same,SPOT peptide array binding signal intensity,AgLsb4,258
same,SPOT peptide array binding signal intensity,AgMyo5,≤ 0
same,SPOT peptide array binding signal intensity,AgNbp2,486
same,SPOT peptide array binding signal intensity,AgRvs167,54.8
same,SPOT peptide array binding signal intensity,AgSho1,104
same,SPOT peptide array binding signal intensity,AgSla1-D1-D2,40.5
same,SPOT peptide array binding signal intensity,AgSla1-D3,11.5
same,SPOT peptide array binding signal intensity,CaAbp1-D1,253
same,SPOT peptide array binding signal intensity,CaAbp1-D2,358
same,SPOT peptide array binding signal intensity,CaBbc1,226
same,SPOT peptide array binding signal intensity,CaBem1-D1,34.5
same,SPOT peptide array binding signal intensity,CaBzz1-D1,162
same,SPOT peptide array binding signal intensity,CaBzz1-D2,106
same,SPOT peptide array binding signal intensity,CaCyk3,49.5
same,SPOT peptide array binding signal intensity,CaFus1,707
same,SPOT peptide array binding signal intensity,CaHof1,0.25
same,SPOT peptide array binding signal intensity,CaHse1,94.2
same,SPOT peptide array binding signal intensity,CaLsb1,1.25
same,SPOT peptide array binding signal intensity,CaLsb4,2460
same,SPOT peptide array binding signal intensity,CaMyo5,1.5
same,SPOT peptide array binding signal intensity,CaNbp2,549
same,SPOT peptide array binding signal intensity,CaRvs167,296
same,SPOT peptide array binding signal intensity,CaRvs167-3,6.5
same,SPOT peptide array binding signal intensity,CaSho1,303
same,SPOT peptide array binding signal intensity,CaSla1-D1-D2,817
same,SPOT peptide array binding signal intensity,CaSla1-D3,38.5
same,SPOT peptide array binding signal intensity,ScAbp1,99
same,SPOT peptide array binding signal intensity,ScBbc1,32.5
same,SPOT peptide array binding signal intensity,ScBem1-D1,13.5
same,SPOT peptide array binding signal intensity,ScBzz1-D1,2
same,SPOT peptide array binding signal intensity,ScBzz1-D2,25
same,SPOT peptide array binding signal intensity,ScCyk3,7
same,SPOT peptide array binding signal intensity,ScFus1,284
same,SPOT peptide array binding signal intensity,ScHof1,2
same,SPOT peptide array binding signal intensity,ScHse1,553
same,SPOT peptide array binding signal intensity,ScLsb1,9.25
same,SPOT peptide array binding signal intensity,ScLsb2,13
same,SPOT peptide array binding signal intensity,ScLsb3,3970
same,SPOT peptide array binding signal intensity,ScLsb4,349
same,SPOT peptide array binding signal intensity,ScMyo3,≤ 0
same,SPOT peptide array binding signal intensity,ScMyo5,≤ 0
same,SPOT peptide array binding signal intensity,ScNbp2,672
same,SPOT peptide array binding signal intensity,ScPex13,408
same,SPOT peptide array binding signal intensity,ScRvs167,1160
same,SPOT peptide array binding signal intensity,ScSho1,1280
same,SPOT peptide array binding signal intensity,ScSla1-D1-D2,1610
same,SPOT peptide array binding signal intensity,ScSla1-D3,64
same,SPOT peptide array binding signal intensity,SpAbp1-D1,116
same,SPOT peptide array binding signal intensity,SpBbc1,9.25
same,SPOT peptide array binding signal intensity,SpBzz1-D1,176
same,SPOT peptide array binding signal intensity,SpBzz1-D2,5.75
same,SPOT peptide array binding signal intensity,SpCyk3,5
same,SPOT peptide array binding signal intensity,SpHof1,140
same,SPOT peptide array binding signal intensity,SpHof1-2,51.5
same,SPOT peptide array binding signal intensity,SpHof1-3,440
same,SPOT peptide array binding signal intensity,SpHse1,242
same,SPOT peptide array binding signal intensity,SpLsb1,17
same,SPOT peptide array binding signal intensity,SpLsb4,3060
same,SPOT peptide array binding signal intensity,SpMyo1,≤ 0
same,SPOT peptide array binding signal intensity,SpNbp2,359
same,SPOT peptide array binding signal intensity,SpPex13,22
same,SPOT peptide array binding signal intensity,SpRvs167,1140
same,SPOT peptide array binding signal intensity,SpSla1-D1-D2,89.5
same,SPOT peptide array binding signal intensity,SpSla1-D3,27
